Measured values: PubChem BioAssay AID1030 (National Center for Advancing Translational Sciences (NCATS), 2008)
Out of some 220,000 compounds screened, about 16,000 (7.3%) were called active. Entries that show only a call come without a potency. Another 25% or so got no clear call; they are omitted. Calls follow the shape of the dose curve; as a rule, active = well fitted inhibition curve with a large enough effect (not every such curve was filed as active); inconclusive = small, poorly fitted or top-dose-only effect, or another doubt; inactive = no such curve, though single readings can be large or run the other way. For the sample, actives were picked, then their nearest neighbours and some compounds at random.

biological target: Aldehyde dehydrogenase 1A1 (Homo sapiens) (UniProt P00352); experiment: qHTS Assay for Inhibitors of Aldehyde Dehydrogenase 1 (ALDH1A1); settings: Purified ALDH1A1, NADH fluorescence, propionaldehyde substrate; series mostly up to 75.3 µM
Sequence (P00352 whole entry, looked up): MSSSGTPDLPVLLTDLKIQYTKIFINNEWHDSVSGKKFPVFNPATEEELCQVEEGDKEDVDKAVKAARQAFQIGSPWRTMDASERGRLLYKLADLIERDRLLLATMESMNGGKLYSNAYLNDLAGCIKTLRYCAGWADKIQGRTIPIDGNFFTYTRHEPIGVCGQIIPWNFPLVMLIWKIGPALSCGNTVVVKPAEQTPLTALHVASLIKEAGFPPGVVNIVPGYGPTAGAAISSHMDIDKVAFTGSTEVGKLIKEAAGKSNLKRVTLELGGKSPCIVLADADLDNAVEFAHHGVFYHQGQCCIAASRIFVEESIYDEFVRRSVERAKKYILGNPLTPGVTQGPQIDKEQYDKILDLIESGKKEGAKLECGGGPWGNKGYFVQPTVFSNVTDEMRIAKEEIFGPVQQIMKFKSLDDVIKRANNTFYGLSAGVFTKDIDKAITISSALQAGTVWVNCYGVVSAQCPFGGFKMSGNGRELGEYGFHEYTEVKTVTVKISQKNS
Potency is read from the fitted curve at half-maximal effect.

SMILES | Potency | activity, negative = inhibition
O=C(NNC(=S)NCc1ccco1)C(c1ccccc1)c1ccccc1 | inactive | 
Cc1ccc(N2C(=O)C(NC(=O)c3c(F)cccc3F)(C(F)(F)F)C3=C2CC(C)(C)CC3=O)cc1 (stereo unspecified) | inactive | 
Fc1ccc2nc(N3CCCCC3)sc2c1 | inactive | 
CCCSC1=C(C#N)C(c2ccccc2C)C(C(=O)OC)C(=O)N1 (stereo unspecified) | inactive | 
COc1ccc(C2CC(c3cccs3)=NN2C(=O)CSc2nnc(N)s2)cc1OC (stereo unspecified) | inactive | 
COc1cccc(C(=O)Oc2cc(C)[nH]c(=O)c2[N+](=O)[O-])c1 | inactive | 
CC(C)(C)c1cnnn1-c1ccc([N+](=O)[O-])cc1 | inactive | 
COC(=O)c1cc(C(=O)OCC(=O)Nc2cc(C)on2)cc([N+](=O)[O-])c1 | inactive | 
CCCc1nc(NCc2ccc3c(c2)OCO3)c2nnn(Cc3ccccc3Cl)c2n1 | inactive | 
CC(C)(C)OC(=O)N/N=C/c1cn(-c2ccccc2)nc1-c1cccnc1 | inactive | 
COC/C=C/C1=CC2=CC(=O)C(C)(OC(=O)CCC(=O)OC)C(=O)C2=CO1 (stereo unspecified) | inactive | 
CCC(=O)c1ccc(N2CCN(C(=O)c3cc([N+](=O)[O-])ccc3F)CC2)c(F)c1 | inactive | 
N#C/C(=C\c1ccc(O)c(O)c1)C(=O)NCc1ccccc1 | inactive | 
COc1ccc(-n2c(SCC(=O)Nc3sc4c(c3C#N)CCCC4)nnc2-c2ccc(O)cc2)cc1 | inactive | 
C/C(=N\NC(=O)NC1CCCCC1)c1ccc(OC(F)F)cc1OC(F)F | inactive | 
CCCn1c(N)c(C(=O)CSc2nc3ccccc3c(=O)n2-c2ccc(OC)cc2)c(=O)[nH]c1=O | inactive | 
C=CC1=C2C=C(C3CC3)N(C(CO)CO)C=C2C(=O)C(C)(OC(=O)c2ccco2)C1=O (stereo unspecified) |  | -4.41% [at 13.5 µM] (inactive)
C/C(Nc1ccc2oc(=O)ccc2c1)=C1/C(=O)CC2[C@@H]1C2(C)C (stereo partly specified) | 3.98 µM (active) | 
Cc1cc2nc3c(=O)n(Cc4ccccc4)c(=O)[nH]c3nc2cc1N | 12.6 µM (active) | 
CC1(C)CC(=O)C(C2=NC(C)(C)Cc3ccccc32)=C(O)C1 | inactive | 
O=C(CN1C(=O)NC2(CCCCCC2)C1=O)NCc1cccs1 | inactive | 
C/C(=N\NC(=O)c1cccnc1)c1ccc(-c2ccccc2)cc1 | inactive | 

SMILES | Potency | activity, negative = inhibition
Cc1ccc(S(=O)(=O)N2CCOCC2)cc1C(=O)OC1CCCCC1=O (stereo unspecified) | inactive | 
COc1ccccc1CNC(=O)C1Cc2ccccc2C(=O)O1 (stereo unspecified) | inactive | 
CCn1nnc(NC(=O)c2c(OC)cccc2OC)n1 | inactive | 
COc1ccccc1CC(NC(C)=O)C(=O)NC1CCN(C(=O)Nc2ccccc2Cl)CC1 (stereo unspecified) | inactive | 
O=C(NN1C(=O)C2C3C=CC(O3)C2C1=O)c1ccncc1 (stereo unspecified) | 17.8 µM (active) | 
Cc1cc(NC(=O)c2cccc(N3C(=O)CCC3=O)c2)no1 | 28.2 µM (active) | 
Cc1ccccc1NC(=O)CN1C(=O)N/C(=C\c2cccn2-c2cccc(C(=O)O)c2)C1=O | inactive | 
Cc1occc1C(=O)N1CCCc2ccccc21 | 31.6 µM (active) | 
CSc1nc2sc3c(c2c(=O)[nH]1)CCc1ccccc1-3 | inactive | 
Nc1ccc(C(=O)OCC(=O)NC2CCCc3ccccc32)cc1[N+](=O)[O-] (stereo unspecified) | inactive | 
NNC(=O)c1cnn(-c2ccccc2)c1C(F)(F)F | 11.2 µM (active) | 
Cc1[nH]c2c(C(=O)N3CCCC(CCC(=O)NCc4ccccc4F)C3)cccc2c1C (stereo unspecified) | inactive | 
CCOc1ccc(C(=O)NC2CCN(CC(=O)NCc3cccs3)CC2)cc1 | inactive | 
Cc1ccc(S(=O)(=O)N2CCCC2C(=O)OCc2nc3sc(C)c(C)c3c(=O)[nH]2)cc1 (stereo unspecified) | inactive | 
Cc1ccc2c(c1)C1CN(C)CCC1N2C(=S)Nc1ccc(OC(F)F)cc1 (stereo unspecified) | inactive | 
Cc1cc(C)cc(N(CC(=O)NCCSCc2ccco2)S(C)(=O)=O)c1 | inactive | 
COc1cc(-c2nn3c(-c4cccc(C)c4)nnc3s2)cc(OC)c1OC | inactive | 
Cc1ccc(N2C(=O)CC(NCc3ccc4c(c3)OCO4)C2=O)cc1Cl (stereo unspecified) | 22.4 µM (active) | 
CC(C)NC(=O)c1ccc(Cl)cc1Cl | inactive | 
N#Cc1c(-c2ccc(F)cc2)nc(-c2ccccc2)[nH]c1=O | inactive | 
Cc1ccc(-c2cc(C(=O)N3CCc4ccccc4C3)no2)cc1 | inactive | 
Cc1ccc(NC(=S)NC(=O)c2ccc(-c3ccccc3)cc2)c(C)c1 | 11.2 µM (active) | 

SMILES | Potency | activity, negative = inhibition
COC(=O)C1C(=O)NCC1c1ccc(OC)cc1 (stereo unspecified) | inactive | 
CCN(C(=O)CSc1ncn[nH]1)c1cccc2ccccc12 | 25.1 µM (active) | 
Cc1nn(C(=O)c2ccoc2C)c(N)c1-c1ccccc1 | inactive | 
CN1CCN(C(=O)Cn2c(C(F)(F)F)nc3ccccc32)CC1 | inactive | 
COc1ccc(-c2csc(Nc3ccccn3)n2)cc1 | inactive | 
COCCn1c(C)cc(C2=NNC(=Nc3ccc(F)cc3)SC2)c1C | 10 µM (active) | 
C/C(CC(=O)Nc1ccc(C)cc1C)=N\NC(=O)C(C)C | inactive | 
COc1cc(NC(=O)c2cccs2)ccc1NC(=O)c1ccccc1Cl | inactive | 
COc1ccc2nc(Nc3nc(-c4ccncc4)cs3)sc2c1 | inactive | 
CC(=O)Nc1ccc(NC(=O)COc2ncnc3ccccc23)cc1 | inactive | 
CCCCCCSc1nsc(N)n1 | inactive | 
CCOc1ccc(/C=N/NC(N)=S)cc1 | inactive | 
COC(=O)c1cccc([N+](=O)[O-])c1CS(=O)(=O)c1ccc(C)cc1 | inactive | 
O=C(OCc1cc(Cl)ccc1OC(F)F)c1cccnc1 | inactive | 
CCc1nnc(NC(=O)c2sc3nc(C)cc(COC)c3c2N)s1 | inactive | 
CCOC(=O)C1CCCN(C(=O)CN(c2ccc(OC)cc2)S(=O)(=O)c2c(C)noc2C)C1 (stereo unspecified) | inactive | 
Cc1ccc(C(=O)Cn2cc([N+](=O)[O-])nc2C)cc1 | inactive | 
O=C(NC(=O)c1cc(OCC(F)(F)F)ccc1OCC(F)(F)F)Nc1ccccc1 | inactive | 
Fc1ccc(CNCc2ccc(Br)cc2)cc1 | inactive | 
COC(=O)c1ccc(NC(=S)Nc2cccc(C)n2)cc1 | inactive | 
COc1ccccc1C(=O)CSc1cccc[n+]1[O-] | 14.1 µM (active) | 
Cc1cc(C)nc(NNC2=CC(=O)CC(C)(C)C2)n1 | 25.1 µM (active) | 

SMILES | Potency | activity, negative = inhibition
CC(/C=N/NC(=O)c1cc(-c2ccc3ccccc3c2)n[nH]1)=C\c1ccco1 | inactive | 
Cc1ccc(NC(=O)OCc2cncs2)cc1 | inactive | 
CCOC(=O)CSc1nc2c(sc(=S)n2CCc2ccccc2)c(=O)n1Cc1ccco1 | 31.6 µM (active) | 
CC(=O)NCCC(=O)Nc1nc(C)c(Cc2ccc3c(c2)OCO3)s1 | inactive | 
O=C1COc2ccc(C(=O)COC(=O)C3CC(O)CN3S(=O)(=O)c3ccc(Cl)cc3)cc2N1 (stereo unspecified) | 5.01 µM (active) | 
COCC1CCCN(Cc2nc(-c3ccc4c(c3)OCO4)no2)C1 (stereo unspecified) | inactive | 
Cc1ccc(/C=N/NC(=O)CNC(=O)COc2ccccc2)o1 | inactive | 
CCOC(=O)C1=C(CC)Nc2ccccc2N=C1N | inactive | 
Cc1ccc(NC(=O)CN2CCCCC2)c2c1CC(C)(C)O2 | inactive | 
CCc1ccc(Nc2nnc(SCC(=O)c3ccc4c(c3)NC(=O)CO4)s2)cc1 | 3.55 µM (active) | 
O=C(COc1ccc(/C=N/NS(=O)(=O)c2ccccc2)cc1)NCCc1ccccc1 | 12.6 µM (active) | 
CC(CCO)Nc1nc2c([nH]1)c(=O)n(C)c(=O)n2C (stereo unspecified) | inactive | 
CCOC(=O)C1=C(CN2CCc3ccccc32)NC(=O)NC1c1ccc(Cl)cc1 (stereo unspecified) | 25.1 µM (active) | 
O=C(C1CCCO1)N(c1ccc(F)cc1)C1C=CS(=O)(=O)C1 (stereo unspecified) | inactive | 
COc1ccc2c(CC(=O)OCC(=O)NC(N)=O)coc2c1 | inactive | 
CCCCCCCCCCCCCCCCO | inactive | 
COc1ccc(C(=O)NC(=S)Nc2ccc(N3CCCC3)cc2)cc1OC | 3.55 µM (active) | 
Cc1ccc(CCNC(=O)C2CCN(S(=O)(=O)N3CCCC3)CC2)cc1 | 12.6 µM (active) | 
COC(=O)CCCC1=CC2=CC(=O)C(C)(OC(=O)c3cccs3)C(=O)C2=CN1CC(C)C (stereo unspecified) |  | -2.57% [at 13.5 µM] (inactive)
CCc1nnc(NC(=O)CSc2nc3ccccc3c(=O)n2CCCOC)s1 | inactive | 
COc1ccc(NC(=S)Nc2ccc(S(N)(=O)=O)cc2)c(C)c1 | inactive | 
COc1ccc(N=C2SC(C(=O)Nc3ccc(F)cc3)CC(=O)N2C)cc1 (stereo unspecified) | inactive | 

SMILES | Potency | activity, negative = inhibition
CN(C)/C=C1\C=C(c2ccccc2)OC1=O | 10 µM (active) | 
Cc1cc(C)c2c(-n3cccc3)c(C(=O)NNS(=O)(=O)c3ccc(F)cc3)sc2n1 | 2.24 µM (active) | 
CCC(=O)Nc1cccc(NC(=O)CSc2nnnn2C2CCCC2)c1 | 12.6 µM (active) | 
O=C(NCc1ccccc1Cl)c1csc2c1CCCCC2 | inactive | 
Cn1c2ccccc2c(=O)c2c(O)cccc21 | inactive | 
OC(c1nnc(-c2ccccc2)o1)c1cccs1 (stereo unspecified) | inactive | 
O=C(c1ccc(-n2cnnn2)cc1)N1CCN(C(c2ccccc2)c2ccccc2)CC1 | inactive | 
Cc1cccc(C(=O)Nc2ccccc2C(=O)NCc2cccnc2)c1 | inactive | 
CCN(CC)S(=O)(=O)c1ccc(NC(=O)c2cccnc2Cl)c(NC(=O)c2cccnc2Cl)c1 | 7.08 µM (active) | 
NS(=O)(=O)c1ccc(CCNC(=O)c2ccc(Cl)cc2[N+](=O)[O-])cc1 | inactive | 
O=C(/C=C/c1ccco1)Nc1ccc(Oc2ccccc2)cc1 | inactive | 
COc1cc(C(=O)N[C@@H](C)C(=O)NCc2ccco2)cc(OC)c1OC | inactive | 
CCCC(=O)Nc1nc2ccc(NC(=O)c3c(F)c(F)c(OC)c(F)c3F)cc2s1 | inactive | 
O=C(Nc1ccc(N2CCN(C(=O)c3ccccc3)CC2)c(Cl)c1)c1cccnc1 | inactive | 
O=C(c1ccccc1)c1ccc2nc(N3CCCCC3)c3nncn3c2c1 | 12.6 µM (active) | 
COc1ccc(/C=C(\NC(=O)c2ccc(OCC(C)C)cc2)C(=O)OCc2ccco2)cc1 | inactive | 
CC1(OC(=O)CCc2ccccc2)C(=O)C=C2C=C(c3ccc(C#N)cc3)N(CCc3ccccn3)C=C2C1=O (stereo unspecified) |  | 10.1% [at 13.5 µM] (inactive)
Clc1ncn(CCOc2ccccc2)c1Cl | inactive | 
